Rows were chosen to be rich in hits. Some 3.1% of all compounds tested hit in one or more screens of this group.
MEKK2 mut-MEK5 – MEK5 binding signal on mutant MEKK2 PB1, primary screen, biochemical, multiplex bead flow cytometry, Alexa488-MEK5 | percent response, % at 10 µM | AID 1530, 2009 | 0.35% of 290,000 active | Alexa488-MEK5 binding to MEKK2 mutant; in the data active = percent response above about 24%, passing the limit was not always enough
UBC13 polyUb – UBC13 polyubiquitin chain formation inhibitors, primary screen, biochemical, TR-FRET, uHTS; AID 485273, 2010; inhibition, % at 20 µM; Ubiquitin-conjugating enzyme E2 N (Homo sapiens), P61088; 0.47% of 330,000 active; in the data active = inhibition above about 45%, passing the limit was not always enough
MEKK3 PB1 HTS – modulators of MEKK3-MEK5 PB1 binding, primary screen, biochemical, wildtype MEKK3, multiplex bead flow cytometry, Alexa488-MEK5 | Mitogen-activated protein kinase kinase kinase 3 (Homo sapiens), Q99759 | bead-based flow cytometry, Alexa488-MEK5 binding to MEKK3; actives lie on both sides; 0 = blocked by unlabeled MEK5, 100 = vehicle | binding response (% of control), % at 10 µM | 1.4% of 290,000 active;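 active = binding response more than 3 SD above or below the average of its plate-row segment, actives on both sides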;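 note: Alexa488 bead fluorescence after subtracting the streptavidin-only scavenger bead signal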
PREPL inhibitor – PREPL enzyme inhibitors, primary screen, biochemical, fluorescence polarization | Prolyl endopeptidase-like (Homo sapiens), Q4J6C6 | recombinant PREPL, fluorescence polarization activity-based probe | inhibition, % at 5.96 µM | 0.68% of 320,000 active;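 note: 0% = enzyme with DMSO and 100% = wells lacking enzyme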
Target sequence (Q4J6C6 whole entry, looked up): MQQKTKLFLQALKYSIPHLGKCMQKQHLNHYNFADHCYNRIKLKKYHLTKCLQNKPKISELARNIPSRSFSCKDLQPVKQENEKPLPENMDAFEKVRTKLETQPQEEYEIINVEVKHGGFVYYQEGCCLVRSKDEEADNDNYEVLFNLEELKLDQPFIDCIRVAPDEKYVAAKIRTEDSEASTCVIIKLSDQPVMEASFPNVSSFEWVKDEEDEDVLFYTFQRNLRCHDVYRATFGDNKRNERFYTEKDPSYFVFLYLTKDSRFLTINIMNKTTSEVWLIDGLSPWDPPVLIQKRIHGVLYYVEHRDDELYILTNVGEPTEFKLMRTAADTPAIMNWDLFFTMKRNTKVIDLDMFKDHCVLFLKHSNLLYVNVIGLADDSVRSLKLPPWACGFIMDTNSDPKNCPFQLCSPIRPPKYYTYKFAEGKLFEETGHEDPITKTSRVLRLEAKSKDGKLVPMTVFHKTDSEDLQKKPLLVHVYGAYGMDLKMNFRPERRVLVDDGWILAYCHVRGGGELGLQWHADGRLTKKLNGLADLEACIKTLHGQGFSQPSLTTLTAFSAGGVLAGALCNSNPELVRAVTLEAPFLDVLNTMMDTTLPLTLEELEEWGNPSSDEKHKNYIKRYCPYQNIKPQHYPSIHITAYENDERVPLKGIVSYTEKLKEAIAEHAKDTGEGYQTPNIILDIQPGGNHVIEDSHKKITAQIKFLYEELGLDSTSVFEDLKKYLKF
MEKK2wt PB1 HTS – modulators of MEK5 binding to wildtype MEKK2, primary screen, biochemical, multiplex bead flow cytometry, Alexa488-MEK5 | binding response (% of control), % at 10 µM | Alexa488-MEK5 binding to MEKK2 WT; actives lie on both sides | Mitogen-activated protein kinase kinase kinase 2 (Homo sapiens), Q9Y2U5 | 1.1% of 290,000 active; in the data active = binding response below about 67% or above about 130%
ATG4B inhibitor – ATG4B protease inhibitors, primary screen, biochemical, fluorescence, uHTS | Cysteine protease ATG4B (Homo sapiens), Q9Y4P1 | ATG4B cleavage of LC3-PLA2, NBD-HPC fluorescence, 1 h | inhibition, % at 8.33 µM | 0.51% of 340,000 active; in the data active = inhibition above about 40%
MEKK2wt confirm – modulators of MEK5 binding to wildtype MEKK2, confirmation, biochemical, single concentration, multiplex bead flow cytometry | shares compounds with MEKK3 PB1 HTS | Alexa488-MEK5 binding to MEKK2 WT; actives lie on both sides | binding response (% of control), % at 10 µM | 2.4% of 5,900 active | AID 1892, 2009; in the data active = binding response below about 16% or above about 210%; inactive = in between
MEKK2mut confirm – mutant MEKK2 PB1-MEK5 binding signal retest – biochemical, single concentration, multiplex bead flow cytometry, confirmation; shares compounds with MEKK3 PB1 HTS; Alexa488-MEK5 binding to MEKK2 mutant; percent response, % at 10 µM; 2% of 5,900 active; AID 1893, 2009; in the data active = percent response mostly above about 71%, no sharp cut-off; inactive = mostly below about 38%;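 note: higher means compound restores mutant binding toward wildtype level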
MEKK3-MEK5 inh – MEKK3 wild-type PB1 binding to MEK5, inhibitors, confirmation, biochemical, bead multiplex flow cytometry, single concentration, wildtype | shares compounds with MEKK3 PB1 HTS | Alexa488-MEK5 binding to MEKK3; stronger effect = lower value | binding response (% of control), % at 10 µM | 1.8% of 5,900 active;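 active = binding response below 72% of control, or above a set upper limit, though filed actives all read lower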;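 note: 100% = DMSO only wells and 0% = binding blocked by excess unlabeled MEK5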
PREPL inh cf – human PREPL enzyme inhibitors, confirmation, biochemical, fluorescence polarization; shares compounds with PREPL inhibitor; recombinant PREPL, fluorescence polarization activity probe; inhibition, % at 5.96 µM; 67% of 2,000 active; AID 2803, 2010;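 note: 0% = protein with DMSO and 100% = wells lacking protein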
Casp3 counter – CASP3 inhibitor validation, counterassay for project on UBE2N polyubiquitination blockers, biochemical, one dose | shares compounds with UBC13 polyUb | Recombinant caspase-3, Caspase-Glo 3/7 luminescence, 60 min | inhibition, % at 20 µM | 4% of 1,400 active;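 active = mean inhibition across replicates above about 26%, limit read from the data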;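 note: plate controls were DMSO with caspase-3 for no effect and DMSO wells lacking enzyme for full effect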
UBC13 conf – UBC13 polyubiquitination inhibitors, single-point retest, confirmation, biochemical, TR-FRET, single concentration; 68% of 1,400 active; shares compounds with UBC13 polyUb; inhibition, % at 10 µM; AID 488859, 2010; in the data active = inhibition above about 45%
Numbers without * were called inactive; nt = not tested or not shown; ! = not active in a repeat. Cut-off read from the data, not from the text of the source, unless noted: active = inhibition above about 43%; inactive = the rest.

SMILES | MEKK2 mut-MEK5 | UBC13 polyUb | MEKK3 PB1 HTS | PREPL inhibitor | MEKK2wt PB1 HTS | ATG4B inhibitor | MEKK2wt confirm | MEKK2mut confirm | MEKK3-MEK5 inh | Casp3 counter | UBC13 conf | others
O=C(CSCc1ccccc1)NNC(=S)Nc1cccc(Cl)c1Cl | 4 | -20 | 100 | -20 | 105 | 25 | nt | nt | nt | nt | nt
Cc1ccc2nc(N(CCCN(C)C)C(=O)c3ccc4c(c3)CCCC4)sc2c1 | 49 | 66* | 107 | -11 | 191* | 8 | 162 | 26 | 107 | 0 | 69*
Cc1nc(N)sc1C(=O)N/N=C/c1ccco1 | 1 | 72* | 131* | -1 | 105 | -3 | 101 | 5 | 104 | 25 | 63*
Cc1cc(C2N=C(N)Nc3nc4ccccc4n32)c(C)n1-c1ccccc1Cl (stereo not given) | 26* | 46* | 113 | -69 | 138* | 7 | 148 | 17 | 96 | -4 | 55*
C#CCn1c(=O)cc(C)c2ccccc21 | 1 | 4 | 103 | 2 | 103 | 1 | nt | nt | nt | nt | nt
COc1ccc(S(=O)(=O)N2CCN(Cc3ccco3)CC2)cc1 | 3 | 6 | 100 | 17 | 101 | -11 | nt | nt | nt | nt | nt
C#CCOCCOCCOCCNc1nc(N2CCN(C(=O)[C@H]([C@@H](C)CC)n3cc([C@@H](N)Cc4ccc(O)cc4)nn3)CC2)nc(N2CCN(C(=O)[C@H](CCCCN)n3cc([C@@H](N)CO)nn3)CC2)n1 | 46 | 98* | 110 | 12 | 171* | nt | 189 | 132* | 113 | -3 | 73*
CN1CCN(CCCN2c3ccccc3Sc3ccc(Cl)cc32)CC1 | 23 | 97* | 107 | 63* | 188*! | 3 | 157 | 24 | 109 | 1 | 99* | PREPL inh cf=55*
COc1ccc(C[C@H]2CN3C(=NC[C@@H]3C(C)C)N2CCNC(=O)c2ccc(C)c(Br)c2)cc1 | 32 | 60* | 103 | 27 | 154* | 2 | 157 | 66 | 110 | -4 | 34
CC(C)(c1ccccc1)c1ccc(OCC(O)CNC2CCN(Cc3ccccc3)CC2)cc1 (stereo not given) | 62* | 63* | 98 | 6 | 252* | -12 | 179 | 32 | 107 | -1 | 70*
COc1ccc(OCC(=O)Nc2cc(NC(=O)c3ccco3)ccc2OC)cc1 | 1 | -1 | 107 | 10 | 106 | 6 | nt | nt | nt | nt | nt
Cn1c(-c2sc(=S)n(-c3ccccc3)c2N)nc2ccccc21 | -7 | 10 | 99 | 1 | 97 | -1 | nt | nt | nt | nt | nt
CN(C)CCCn1cnc2c(c1=N)C(c1ccccc1)c1ccc3ccccc3c1O2 (stereo not given) | 26* | 71* | 101 | 4 | 170* | 8 | 194 | 64 | 103 | 2 | 82*
Cc1cccc(N(C(=O)c2snc(C(N)=O)c2N)C(C(=O)NC2CCCC2)c2ccncc2)c1 (stereo not given) | 2 | 25 | 101 | -4 | 101 | -2 | nt | nt | nt | nt | nt
CCOc1cccc2sc(N(CCCN(C)C)C(=O)c3ccc(S(=O)(=O)N4CCc5ccccc5C4)cc3)nc12 | 49* | 91* | 113 | 5 | 200* | 1 | 305* | 126* | 116 | -1 | 110*
Cc1ccc(-c2csc(NC(=O)C[n+]3cc(-c4ccc(C)cc4)n4c3CCC4)n2)cc1 | 3 | 60* | 104 | -27 | 141* | -5 | 207* | 63 | 109 | 1 | 70*
FC(F)(F)c1ccccc1NC(=S)NC1CCN(Cc2ccccc2)CC1 | -5 | -4 | 94 | 0 | 93 | -6 | nt | nt | nt | nt | nt
COc1cc(CNCCc2c[nH]c3ccccc23)ccc1OCc1ccccc1F | 60* | 47* | 115 | -93 | 244* | -7 | 170 | 73* | 108 | -1 | 44
CC1(C)OC(=O)N(c2ccccc2)C12C=Cc1c(ccc3ccccc13)O2 (stereo not given) | 3 | -10 | 113 | 12 | 100 | 3 | nt | nt | nt | nt | nt
O=C(COC(=O)/C=C/c1cccs1)Nc1cccc(S(=O)(=O)N2CCCC2)c1 | -8 | -7 | 97 | 0 | 90 | -3 | nt | nt | nt | nt | nt
CC(C)(C)NC(=O)C1CCN(C(=O)c2ccco2)CC1 | 0 | 5 | 101 | -3 | 100 | 1 | nt | nt | nt | nt | nt
COc1ccc(S(=O)(=O)Nc2cccc(S(=O)(=O)N(C)C)c2)cc1[N+](=O)[O-] | nt | nt | nt | nt | nt | -1 | nt | nt | nt | nt | nt

Screening results from PubChem.
